Laboratory results published in PubChem BioAssay (EPA / NIEHS).
Where “and” joins values, the source holds several entries; their conditions need not be identical. Equal values may be shown once. Inconclusive results are not listed. Calls of active or inactive are those of the source. Rule for the calls, unless noted: active = hit-call score of the fitted dose curve at least 0.9, where 1 is the maximum; inconclusive = response in the unintended direction; inactive = score below 0.9.

Read-out: Intercellular Adhesion Molecule 1 (ICAM1), ICAM1 (gene 3383)
Test: BSK_3C_ICAM1: BioMAP Diversity Plus: 3C Assay for Intercellular Adhesion Molecule 1 (ICAM1) Biomarker Activity (AID 2283003; active = hit-call score of the fitted dose curve at least 0.9, where 1 is the maximum; inactive = score below 0.9)
Settings: primary human endothelial cells (HUVEC); actives raise or lower the signal
Procedure, shortened: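 Using DMSO as baseline, bidirectional curve fitting was applied to ICAM-1 ELISA signals from HUVEC in the 3C system, measured 24 h after compound addition.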

AC50, active:
CC(C)(C)CC(C)(C)c1ccc(OCCOCC[N+](C)(C)Cc2ccccc2)cc1 8.87 µM, CCC(C)c1cc([N+](=O)[O-])cc([N+](=O)[O-])c1OC(=O)OC(C)C (stereo unspecified) 29.1 µM, CCCCCC(C=O)=Cc1ccccc1 30.9 µM, CCCCN(CCCC)C(=O)N(CCCC)CCCC 10.7 µM, CC(C=O)Cc1ccc(C(C)(C)C)cc1 (stereo unspecified) 31.1 µM, c1ccc(Oc2ccccc2)cc1 32.2 µM, c1ccc(CCc2ccccc2)cc1 30.9 µM

outcome, inactive:
O=CN1CCOCC1, CCCCCCC(CO)CCCC (stereo unspecified), O=C1OC2(c3ccccc31)c1ccc(O)c(Br)c1Oc1c2ccc(O)c1Br, COc1cc(Cl)c(OC)cc1N, c1ccc2cc(Nc3ccc(Nc4ccc5ccccc5c4)cc3)ccc2c1, IC(I)I, CN(C)C(=S)SC(=S)N(C)C, C=C(C)C(=O)OCCOCCOCCOCCOC(=O)C(=C)C, CCCCCCCCCCCCCCCC(=O)OC/C=C(C)/C=C/C=C(C)/C=C/C1=C(C)CCCC1(C)C, COc1ccc(OC)c(N=Nc2c(O)ccc3ccccc23)c1

Target: human Retinoic Acid Receptor beta (RARb), RARB (gene 5915) (UniProt P10826)
Test: ATG_RARb_TRANS: Attagene TRANS-FACTORIAL HepG2 Assay for human Retinoic Acid Receptor beta (AID 2283004)
Settings: not given
Procedure, shortened: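 Induction of reporter mRNA from a chimeric RARb-Gal4 construct was measured by RT-PCR, FAM labelling, HpaI digestion and capillary electrophoresis. Measurements followed 24 h compound treatment of transiently transfected human HepG2 liver cells, with DMSO as baseline.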

Sequence of human Retinoic Acid Receptor beta (RARb), RARB (gene 5915) (P10826 whole entry, looked up): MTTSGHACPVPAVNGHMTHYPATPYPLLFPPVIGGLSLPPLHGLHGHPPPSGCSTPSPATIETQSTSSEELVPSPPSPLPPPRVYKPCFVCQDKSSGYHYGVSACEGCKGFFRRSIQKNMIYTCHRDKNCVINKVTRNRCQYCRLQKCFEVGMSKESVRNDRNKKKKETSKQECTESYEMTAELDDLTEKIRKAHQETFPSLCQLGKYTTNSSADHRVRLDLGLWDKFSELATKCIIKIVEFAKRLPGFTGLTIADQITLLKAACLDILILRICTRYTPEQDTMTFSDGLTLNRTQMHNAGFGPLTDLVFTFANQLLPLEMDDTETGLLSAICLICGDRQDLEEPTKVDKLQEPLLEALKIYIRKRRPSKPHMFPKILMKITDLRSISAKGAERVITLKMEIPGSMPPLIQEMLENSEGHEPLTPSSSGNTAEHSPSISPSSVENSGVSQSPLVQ

outcome, inactive:
C[Si]1(C)O[Si](C)(C)O[Si](C)(C)O1, CC(C)(C)CC(C)(C)c1ccc(OCCOCC[N+](C)(C)Cc2ccccc2)cc1, O=[N+]([O-])c1ccc(O)cc1C(F)(F)F, CCC(C)c1cc([N+](=O)[O-])cc([N+](=O)[O-])c1OC(=O)OC(C)C (stereo unspecified), [O-]n1ccccc1=S.[O-]n1ccccc1=S.[Zn+2], CCc1ccc(O)cc1, NCCNc1cccc2ccccc12, CCc1cc(Cc2cc(CC)cc(C(C)(C)C)c2O)c(O)c(C(C)(C)C)c1, COc1cc(Cl)c(OC)cc1N, CCCCCCCCCCCCCC(=O)OCC(O)CO (stereo unspecified), CCCCC(CC)COC(C)=O (stereo unspecified), CCCCCCCC/C=C\CCCCCCCC(=O)OCC, Nc1ccc2cc(S(=O)(=O)O)cc(O)c2c1N=Nc1ccccc1C(F)(F)F, NC(=S)NNC(N)=S, Nc1ccc(N)c2c1C(=O)c1ccccc1C2=O, CCCCCCC(O)CCCCCCCCCCC(=O)O (stereo unspecified), IC(I)I, c1ccc(Oc2ccccc2)cc1, O=C(O)c1ccc(O)cc1, CCCCCCCCCCCC(=O)OC[C@@H](O)[C@H]1OC[C@H](O)[C@H]1O, Cc1ccc(S(=O)(=O)Oc2ccc(N=Nc3ccc(-c4ccc(N=Nc5c(O)ccc6cc(S(=O)(=O)O)cc(S(=O)(=O)O)c56)c(C)c4)cc3C)cc2)cc1, COc1ccc(OC)c(N=Nc2c(O)ccc3ccccc23)c1, COC(C)(C)CCO, C=CC(=O)OCCC#N

Target: Retinoic acid receptor alpha (Homo sapiens) (UniProt P10276)
Test: ATG_RARa_TRANS: Attagene TRANS-FACTORIAL HepG2 Assay for human Retinoic Acid Receptor alpha (RARa) (AID 2283005);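 for AC50: potency for increased reporter signal meaning RARa activation over DMSO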
Settings: not given
Procedure, shortened: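 Reporter transcripts, measured by RT-PCR with fluorescent labeling and capillary electrophoresis after 24 h dosing, reflect activity of an exogenous human RARa–GAL4 fusion in transiently transfected HepG2. Fitted for increase relative to DMSO.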

Sequence of Retinoic acid receptor alpha (Homo sapiens) (P10276 whole entry, looked up): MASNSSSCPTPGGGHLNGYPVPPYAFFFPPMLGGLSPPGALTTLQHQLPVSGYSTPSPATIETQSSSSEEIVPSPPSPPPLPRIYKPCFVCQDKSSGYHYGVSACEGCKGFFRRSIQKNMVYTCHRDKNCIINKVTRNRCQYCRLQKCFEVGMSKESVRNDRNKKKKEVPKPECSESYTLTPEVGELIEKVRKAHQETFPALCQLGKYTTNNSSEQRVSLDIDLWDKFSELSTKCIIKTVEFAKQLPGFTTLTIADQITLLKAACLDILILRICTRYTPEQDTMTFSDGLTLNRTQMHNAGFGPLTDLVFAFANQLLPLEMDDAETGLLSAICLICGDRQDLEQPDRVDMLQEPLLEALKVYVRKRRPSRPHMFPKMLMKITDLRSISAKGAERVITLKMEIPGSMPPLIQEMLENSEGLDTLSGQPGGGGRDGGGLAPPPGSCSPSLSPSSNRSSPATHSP

outcome, inactive:
C[Si]1(C)O[Si](C)(C)O[Si](C)(C)O1, CCCCCCC(CO)CCCC (stereo unspecified), O=C1OC2(c3ccccc31)c1ccc(O)c(Br)c1Oc1c2ccc(O)c1Br, O=[N+]([O-])c1ccc(O)cc1C(F)(F)F, CCC(C)c1cc([N+](=O)[O-])cc([N+](=O)[O-])c1OC(=O)OC(C)C (stereo unspecified), [O-]n1ccccc1=S.[O-]n1ccccc1=S.[Zn+2], NCCNc1cccc2ccccc12, COc1cc(Cl)c(OC)cc1N, CCCCCCCCCCCCCC(=O)OCC(O)CO (stereo unspecified), CCCCC(CC)COC(C)=O (stereo unspecified), Nc1ccc2cc(S(=O)(=O)O)cc(O)c2c1N=Nc1ccccc1C(F)(F)F, NC(=S)NNC(N)=S, CCCCCCC(O)CCCCCCCCCCC(=O)O (stereo unspecified), IC(I)I, O=C(O)c1ccc(O)cc1, CCCCCCCCCCCC(=O)OC[C@@H](O)[C@H]1OC[C@H](O)[C@H]1O, C=CC(=O)OCCC#N

AC50, active:
CCc1cc(Cc2cc(CC)cc(C(C)(C)C)c2O)c(O)c(C(C)(C)C)c1 8.99 µM

Read-out: not listed separately
Test: BSK_3C_Proliferation: Cell Proliferation Assessment in the BioMAP Diversity Plus: 3C Assay (AID 2283006; active = hit-call score of the fitted dose curve at least 0.9, where 1 is the maximum; inactive = score below 0.9;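 for AC50: potency may reflect either rise or fall in cell number versus DMSO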)
Settings: primary human endothelial cells (HUVEC)
Procedure, shortened: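 Measured here: sulforhodamine B (0.1%) staining of TCA-fixed sub-confluent umbilical vein endothelial cultures 48 h post-dosing, absorbance 560 nm. DMSO served as negative control and baseline; both signal gain and loss were modelled.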

AC50, active:
CC(C)(C)CC(C)(C)c1ccc(OCCOCC[N+](C)(C)Cc2ccccc2)cc1 7.08 µM, CCCCCCC(CO)CCCC (stereo unspecified) 37.6 µM and 31.2 µM, O=C1OC2(c3ccccc31)c1ccc(O)c(Br)c1Oc1c2ccc(O)c1Br 9.61 µM, CCC(C)c1cc([N+](=O)[O-])cc([N+](=O)[O-])c1OC(=O)OC(C)C (stereo unspecified) 5.44 µM, CCCCCC(C=O)=Cc1ccccc1 30.8 µM, CCCCN(CCCC)C(=O)N(CCCC)CCCC 4.03 µM, CN(C)C(=S)SC(=S)N(C)C 19.9 µM, CC(C=O)Cc1ccc(C(C)(C)C)cc1 (stereo unspecified) 30.9 µM, c1ccc(Oc2ccccc2)cc1 31.2 µM, CCCCCCCCCCCCCCCC(=O)OC/C=C(C)/C=C/C=C(C)/C=C/C1=C(C)CCCC1(C)C 4.06 µM, c1ccc(CCc2ccccc2)cc1 22.7 µM, COc1ccc(OC)c(N=Nc2c(O)ccc3ccccc23)c1 12.6 µM

outcome, inactive:
O=CN1CCOCC1, COc1cc(Cl)c(OC)cc1N, c1ccc2cc(Nc3ccc(Nc4ccc5ccccc5c4)cc3)ccc2c1, IC(I)I, C=C(C)C(=O)OCCOCCOCCOCCOC(=O)C(=C)C
